# High-throughput results (PubChem BioAssay)
# FBPA Giardia inh: Giardia lamblia aldolase inhibition; 0.71% of 290,000 active; purified Giardia FBPA; AID 2451; A8B2U2; Potency, µM (highest dose often 59.6 µM), for the others: at the highest dose activity, negative = inhibition, usual class: inhibitors; further: on the % scale 0 is the no-effect control and ±100 the full control effect; nearly all actives have a fitted effect of over 55% in size
# Target sequence (A8B2U2 whole entry, looked up): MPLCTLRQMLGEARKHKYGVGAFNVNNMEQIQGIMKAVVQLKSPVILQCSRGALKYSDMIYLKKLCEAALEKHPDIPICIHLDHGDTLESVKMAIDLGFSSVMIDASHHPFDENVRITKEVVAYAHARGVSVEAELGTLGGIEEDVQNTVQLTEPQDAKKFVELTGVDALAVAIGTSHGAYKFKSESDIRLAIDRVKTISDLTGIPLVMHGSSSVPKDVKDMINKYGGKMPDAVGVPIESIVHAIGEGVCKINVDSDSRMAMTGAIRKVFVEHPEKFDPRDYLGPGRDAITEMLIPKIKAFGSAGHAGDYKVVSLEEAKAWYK
#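 Giardia FBPA (40 nM reagent) was preincubated 10 min at RT with compound (up to 57.5 uM final), then substrate plus GAPDH/TPI/NAD/arsenate coupling system with diaphorase/resazurin was added; resorufin fluorescence (525/598 nm) was read after 20 min.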
# Sm TGR block: inhibitors of Schistosoma mansoni thioredoxin glutathione reductase; Q962Y6; purified TGR, DTNB reduction, TNB absorbance 405 nm; Potency, µM (series often up to 114 µM), for inactives: at the highest dose activity change, negative = inhibition, actives largely listed as inhibitors; 3% of 360,000 active; further: on the % scale 0 is the no-effect control and ±100 the full control effect; nearly all actives have a fitted effect of over 60% in size
#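 Kinetic colorimetric format: TGR-catalysed, NADPH-driven DTNB reduction monitored via TNB absorbance. Enzyme dispensed at 20 nM; compound exposure 15 min at room temperature before reaction start.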
# LmPK inh: inhibitors of Leishmania mexicana pyruvate kinase | Q27686 | purified LmPK, Kinase-Glo ATP luminescence, 1 h | AID 1721 | 0.37% of 290,000 active | Potency, µM (series often up to 57.5 µM), inactives show at the top dose activity change, negative = inhibition, actives largely listed as inhibitors; further: on the % scale 0 is the no-effect control and ±100 the full control effect
#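 Pyruvate kinase activity monitored as ATP production (luciferase luminescence). Conditions: 0.1 nM enzyme, 0.5 mM PEP, 0.1 mM ADP, 1 h, RT; normalized against uninhibited and no-enzyme wells.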
# TbPYK inhibitor: T. brucei pyruvate kinase inhibition; 0.12% of 410,000 active; TbPYK enzyme, Kinase-Glo Plus ATP luminescence, 45 min; Potency, µM (titrated, usually from 76.8 µM), for inactives: top-dose activity, negative = inhibition, hits mostly inhibitors; Q57TT1; further: on the % scale 0 is the no-effect control and ±100 the full control effect; nearly all actives have a fitted effect of over 50% in size
#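 Readout: single end-point luminescence (Kinase-Glo Plus, 10 min). Reaction conditions were TbPYK/substrate plus 130 uM ADP, 45 min at RT, pH 7.2 TEA buffer. No-enzyme wells served as controls, and data were normalized before concentration-response fitting.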
# RE007 growth inh: less growth of the S. pombe RE007 Vpr strain. S. pombe RE007 Vpr strain, BacTiter-Glo ATP luminescence, 24 h. Potency, µM (doses to about 92.2 µM), for the others: top-dose activity change, negative = less growth, most hits filed as inhibitors. 0.21% of 360,000 active. AID 651644; active means well fitted falling curve with a large enough effect; inconclusive means small, poorly fitted or top-dose-only effect; inactive means no such curve, though single readings can be large or run the other way; further: on the % scale 0 is the no-effect control and ±100 the full control effect; nearly all actives have a fitted effect of over 50% in size
#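 Fission yeast strain RE007, carrying one chromosomally integrated HIV-1 vpr copy, was seeded at OD 0.01 in PMG+AL medium with 23 nL pinned compound. After 24 h at 30 °C and 99% humidity, viability was read by BacTiter-Glo luminescence.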
# NS1 function inh: inhibitors of influenza NS1 protein function. Potency, µM (top dose mostly 46.1 µM), for inactives: at the top dose activity, positive = more growth. 0.4% of 270,000 active; calls by dose curve; further: actives are rising curves; nearly all actives have a fitted effect of over 50% in size
#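 Read-out: OD600 growth recovery of NS1-expressing budding yeast. Cells grown overnight at 30C in -URA glucose medium, washed, resuspended and diluted 1:100 in 2% galactose assay medium, pH 6.0. Same strain lacking NS1 served as positive control.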
# The depositor's hits bear a star; u = inconclusive; x = no result given. In the library only some 3.5% were active in any assay of this set; here they are far more common. Unless noted, the call rests on the fitted dose curve; in most records, active means well fitted curve in the direction sought with a large enough effect; inconclusive means small, poorly fitted or top-dose-only effect, or another doubt; inactive means no such curve, though single readings can be large; an effect the other way counts as inactive or inconclusive. Potency means the concentration at half of the fitted maximal effect.
SMILES,FBPA Giardia inh,Sm TGR block,LmPK inh,TbPYK inhibitor,RE007 growth inh,NS1 function inh
Cc1cccc(OCCSCc2nc3ccccc3[nH]2)c1,x,-0.6%,2.0%,-4.7%,-14.3%,-94.9%
CN(C)c1ncc(/C=C2/C(=O)NC(=S)N(C3CCCCC3)C2=O)cn1,-7.7%,x,0.5%,x,x,5.2%
CCCc1nnc(NC(=O)c2nc(S(=O)(=O)Cc3cccc(C)c3)ncc2Cl)s1,x,35.5µM*,-0.4%,2.9%,1.8%,21.0%
CCCNC1=C(C)C(=O)C2=C(C1=O)C(COC(N)=O)[C@]1(OC)C3NC3CN21 (stereo not given in full),u,35.5µM*,-5.1%,0.8%,0.0%,0.5%
COc1ccc(NC(=O)c2nc3ccccc3s2)cc1,-22.3%,6.7%,15.8µM*,-12.0%,-29.6%,-14.7%
COc1ccc(C(=O)n2nc(-c3ccco3)nc2NCc2cccs2)cc1OC,x,20µM*,x,1.4%,x,x
CCc1ccc(-n2c(=O)c3c4c(sc3n(CC(=O)N3CCCCC3CC)c2=O)CCC4)cc1 (stereo not given),x,-0.8%,x,0.2%,x,x
CC(C)CC(=O)Nc1nnc(S(=O)(=O)N(C)Cc2ccco2)s1,x,8.91µM*,-4.4%,0.2%,-6.4%,-4.7%
O=c1n(Cc2ccc(F)cc2)c2ccccc2c2nc(-c3ccccc3)nn12,x,4.8%,x,2.7%,x,x
C/C(CC(=O)N1CCCC1)=N\NC(=O)c1cc2ccccc2cc1O,12.6µM*,u,9.0%,-0.2%,-0.6%,u
CCc1ccccc1NC(=O)Cn1nnc(-c2nc(-c3ccncc3)no2)c1N,x,3.8%,x,-6.0%,x,x
CCOC(=O)c1cccc(NC(=O)CCc2c(C)nn(-c3ccc(N4CCCC4)nn3)c2C)c1,x,4.1%,x,-6.0%,x,x
Cc1c(Cl)cccc1NC(=O)CC(c1cccs1)N1Cc2ccccc2C1=O (stereo not given),x,-0.4%,x,5.0%,x,x
COc1ccc(-n2c(COc3ccc(C)cc3)n[nH]c2=S)cc1,u,0.0%,-12.0%,u,4.0%,6.5%
O=C(CSc1nc2c([nH]c3ccccc32)c(=O)n1-c1ccc(Cl)cc1)NC1CCCCC1,x,0.6%,x,0.6%,x,x
CCC(=O)NC(c1ccc(OC)c(OC)c1)c1cc(Cl)c2cccnc2c1O (stereo not given),-11.0%,-2.8%,6.5%,-1.6%,13.6%,3.5%
CC1=C/C(=C(/c2cc(C)c(O)c(Br)c2)c2ccccc2S(=O)(=O)O)C=C(Br)C1=O,-22.2%,44.7µM*,20µM*,u,u,-0.5%
COc1ccc(-c2cc(-c3n[nH]c(=S)n3-c3cc(OC)ccc3OC)[nH]n2)cc1,4.6%,-19.4%,u,u,22.7%,-3.6%
OCCC1CN(CC#Cc2ccccc2)CCN1Cc1ccccc1F (stereo not given),3.4%,20µM*,2.8%,4.5%,0.1%,0.2%
O=C1/C(=C\c2cc([N+](=O)[O-])ccc2O)SC(=S)N1Cc1ccc(Cl)cc1,-0.2%,-7.0%,0.8%,-3.4%,39.8µM*,-52.2%
Fc1ccc(CSc2nc3ccccc3[nH]2)cc1,-12.2%,-6.0%,22.4µM*,-8.3%,u,-62.1%
COc1ccc(NC(C)=O)cc1NC(=O)C1(c2cccs2)CCOCC1,x,-6.1%,x,-1.0%,x,x
O=C(NC(=S)Nc1ccccc1Cl)c1csnn1,-11.3%,22.4µM*,-0.3%,3.6%,-8.9%,10.3%
O=C1CCCN1CCC1CCN(C2CC(=O)N(c3ccc(Cl)cc3)C2=O)CC1 (stereo not given),0.4%,17.8µM*,-10.4%,4.0%,5.01µM*,-197.4%
O=C(C1=C(O)C(=O)N(CCN2CCOCC2)C1c1cccc(F)c1)c1cc2ccccc2o1 (stereo not given),x,44.7µM*,9.2%,-0.3%,4.3%,6.5%
SMILES,FBPA Giardia inh,Sm TGR block,LmPK inh,TbPYK inhibitor,RE007 growth inh,NS1 function inh
C/C(=N\Nc1ccc([N+](=O)[O-])cc1)c1ccc(N)cc1,-3.8%,-35.6%,-3.7%,1.9%,10.9%,-43.3%
Cc1cccc(-c2nc3c4ccccc4nc(N4CCN(c5ccccc5F)CC4)n3n2)c1,x,-0.8%,x,6.2%,x,x
COc1ccc(OC)c(N2C(=O)CC(=O)NC2=O)c1,-16.7%,0.9%,-0.1%,3.8%,9.4%,11.9%
COc1ccc(OC)c(NC(=O)c2nc(S(=O)(=O)Cc3ccccc3)ncc2Cl)c1,x,3.16µM*,-9.8%,-10.5%,-1.7%,-5.5%
CCOC(=O)C1/C(=N\O)CC(C)(O)C(C(=O)OCC)C1c1ccc(N(C)C)cc1 (stereo not given),u,35.5µM*,0.2%,-12.9%,-6.7%,3.6%
CC1(C)CC(=O)C(C=Nc2ccccc2)=C(O)C1,8.5%,-8.9%,-4.3%,-9.6%,20µM*,2.2%
CC1(C)CC(=O)C(C=Nc2ccccc2C(=O)O)=C(O)C1,-2.7%,6.6%,1.9%,1.3%,11.3%,0.2%
O=C1CC(N2CCCCCC2)C(=O)N1c1ccc2c(c1)OCO2 (stereo not given),5.1%,7.94µM*,-12.8%,-15.8%,6.31µM*,-40.8%
COc1ccc(C(=O)NCc2nc(-c3cccc(C)c3)no2)cc1OC,x,0.5%,x,2.4%,x,x
CC[C@H](C)[C@H](N)C(=O)N[C@H](C(=O)N[C@@H](CO)C(=O)N[C@@H](C)C(=O)N[C@H](C(=O)N[C@H](C(=O)NCC(=O)N[C@H](C(=O)N[C@@H](CC(C)C)C(=O)O)[C@@H](C)CC)C(C)C)C(C)C)[C@@H](C)CC,0.9%,x,x,x,x,x
COc1cccc(Cn2ncc3c4sc(Br)cc4n(C)c3c2=O)c1,x,-0.9%,x,x,x,x
C#CCOCCOCCOCCNc1nc(N2CCN(C(=O)[C@H](CCC(=O)O)n3cc(C(N)CO)nn3)CC2)nc(N2CCN(C(=O)[C@H](CCC(=O)O)n3cc(C(N)[C@H](C)CC)nn3)CC2)n1 (stereo not given in full),-15.3%,28.2µM*,2.3%,-8.2%,11.0%,2.3%
Cc1ccc(Cl)cc1NC(=O)c1oc2c(c1C)-c1[nH]ncc1CC2,x,0.4%,x,5.8%,x,x
CSc1ncc(/C=C2/C(=O)NC(=O)N(C3CCCCC3)C2=O)cn1,4.8%,5.01µM*,11.5%,u,-24.3%,u
O=C(CCNc1cccc(F)c1)c1cc2ccccc2o1,-9.1%,0.355µM*,-11.8%,-1.4%,4.4%,x
COc1cccc(CNC(=O)CCC2CCCN(C3CCOCC3)C2)c1 (stereo not given),-0.3%,4.47µM*,0.2%,-1.3%,2.5%,-2.2%
Oc1ccc(Cc2ccccc2)c2cccnc12,x,x,x,2.9%,u,x
CCc1ccc(-n2nc(CO)c(C(=O)NCCc3ccccc3)n2)cc1,x,2.6%,x,1.7%,x,x
COCCNC(=S)Nc1ccc2nc(N3CCN(C)CC3)cc(C)c2c1,-2.9%,39.8µM*,0.5%,7.7%,2.6%,1.9%
C#CCOCCOCCOCCNc1nc(N2CCN(C(=O)[C@H](CCC(=O)O)n3cc(C(N)CC(C)C)nn3)CC2)nc(N2CCN(C(=O)[C@H](CCC(=O)O)n3cc(C(N)[C@H](C)CC)nn3)CC2)n1 (stereo not given in full),-9.5%,31.6µM*,-0.2%,0.0%,7.3%,-6.3%
CC1(C)CC(=O)C(N=Nc2ccc(Br)cc2)=C(O)C1,-3.3%,-3.3%,2.5%,-0.7%,32.2%,0.6%
CC1(c2nnc(Cc3ccccc3)o2)CC(c2ccccc2[N+](=O)[O-])=NO1 (stereo not given),x,3.16µM*,x,-16.3%,19.3%,x
CCOC(=O)N/N=C/c1ccc(N(CC)CC)cc1O,-3.0%,-0.9%,0.7%,3.0%,-10.0%,-22.9%
